Shown are actives, neighbours in structure and some others; about 10% of the full set was active somewhere.
Six1-Eya2 inh: blocks human Six1 binding to Eya2; activity change, % (no concentration beside the values); 0.56% of 360,000 active; Q15475+O00167; AlphaScreen GST-Six1/His-Eya2 binding, biochemical; stronger effect = lower value; AID 651725; in the data active = activity change below about -65%; inconclusive = mostly about -30% to -63%; also: % is scaled to controls: 0 for no effect and ±100 for the full control effect
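Compounds are tested against tagged Six1 and Eya2 proteins bridged by glutathione donor and nickel acceptor beads; after a one-hour incubation at 37 °C without light, AlphaScreen emission is recorded.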
HP1b chromo inh: HP1-beta chromodomain-methylated histone interaction inhibition; P83916; AlphaScreen HP1-beta / biotin-H3K9me3 peptide binding; Potency, µM (titrated, usually from 114 µM), without a hit: at the top dose activity change, negative = inhibition, most hits filed as inhibitors; 0.56% of 390,000 active; AID 540317; also: potency is read from the fitted curve at half-maximal effect; nearly all actives have a fitted effect of over 70% in size
Target sequence (P83916 whole entry, looked up): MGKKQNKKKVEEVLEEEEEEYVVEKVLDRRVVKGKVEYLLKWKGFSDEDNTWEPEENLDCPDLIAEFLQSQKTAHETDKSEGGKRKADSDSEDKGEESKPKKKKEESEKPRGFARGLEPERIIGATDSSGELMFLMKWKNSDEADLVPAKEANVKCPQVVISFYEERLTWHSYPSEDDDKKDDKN
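AlphaScreen: HP1-beta (50 nM) preformed 30 min with biotin-H3(1-18)K9me3 peptide (50 nM) in PBS pH 7.4, 0.01% Tween-20. Compound added for 30 min at RT, then streptavidin donor/nickel chelate acceptor beads (10 ug/mL) for 30 min.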
CtBP-E1A blk: CtBP/E1A binding inhibition | activity change, % (test concentration not listed) | AID 651724 | 0.49% of 340,000 active | AlphaScreen GST-E1A/His-CtBP binding, 1536-well; stronger effect = lower value; in the data active = activity change below about -65%; inconclusive = mostly about -30% to -63%; also: % is scaled to controls: 0 for no effect and ±100 for the full control effect
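AlphaScreen with 125 nM GST-E1A and 125 nM His-CtBP (5X stocks) in Tris pH 8.0, 300 mM NaCl, BSA, Tween 20, TCEP. Compounds preincubated 2 h at 37 deg C, then glutathione donor/nickel acceptor beads added for 1 h at 37 deg C in dark.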
BAZ2B block: inhibitors of human BAZ2B bromodomain; 4.4% of 360,000 active; AlphaScreen BAZ2B-H3K14Ac peptide displacement; Potency, µM (top dose mostly 114 µM), inactives show at the top dose activity change, negative = inhibition, most hits filed as inhibitors; Q9UIF8; also: potency is read from the fitted curve at half-maximal effect; % is scaled to controls: 0 for no effect and ±100 for the full control effect; nearly all actives have a fitted effect of over 60% in size
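In this displacement format the biotinylated H3(5-23) peptide acetylated at Lys14 serves as ligand at 50 nM, with BAZ2B at 50 nM in PBS pH 7.4 containing 0.01% Tween-20. Donor and acceptor beads are 10 ug/mL final.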
JMJD2A Tudor: blocks the human JMJD2A Tudor domain | 4.4% of 390,000 active | AlphaScreen JMJD2A-Tudor / H3K4me3 peptide binding | Potency, µM (series often up to 114 µM), without a hit: at the top dose activity change, negative = inhibition, actives largely listed as inhibitors | O75164; also: potency is read from the fitted curve at half-maximal effect; % is scaled to controls: 0 for no effect and ±100 for the full control effect; nearly all actives have a fitted effect of over 50% in size
G9a inh: blocks human histone lysine methyltransferase G9a; 8.8% of 350,000 active; Q96KQ7; Potency, µM (highest dose often 102 µM), for inactives: at the highest dose activity, negative = inhibition, most hits filed as inhibitors; G9a H3K9 monomethylation, AlphaScreen, 2 h; AID 504332; also: potency is read from the fitted curve at half-maximal effect; % is scaled to controls: 0 for no effect and ±100 for the full control effect; nearly all actives have a fitted effect of over 75% in size
Target sequence (Q96KQ7 913-1193 limits assumed): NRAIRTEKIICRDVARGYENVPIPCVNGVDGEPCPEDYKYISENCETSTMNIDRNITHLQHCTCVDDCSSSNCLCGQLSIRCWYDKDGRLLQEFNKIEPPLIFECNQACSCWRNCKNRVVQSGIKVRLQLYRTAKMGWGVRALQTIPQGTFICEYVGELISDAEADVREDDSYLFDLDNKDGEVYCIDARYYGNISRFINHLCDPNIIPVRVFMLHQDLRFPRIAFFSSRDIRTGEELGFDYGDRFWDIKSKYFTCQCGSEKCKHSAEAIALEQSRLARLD
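Signal arises when biotinylated H3K9 peptide, once monomethylated, bridges streptavidin donor and antibody-captured acceptor beads. Enzyme at 20 nM was preincubated 15 min with test compounds; peptide 500 nM and SAM 20 uM then reacted for 2 h.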
An asterisk follows results filed as active; [ ] = remark or other dose. Unless noted, calls follow the shape of the dose curve; as a rule, active = well fitted inhibition curve with a large enough effect; inconclusive = small, poorly fitted or top-dose-only effect; inactive = no such curve, though single readings can be large or run the other way.

How did COc1ccc(CNC(=O)c2ccc(NC(=O)N3CCSc4ccccc43)cc2)cc1 do in these assays?
HP1b chromo inh: 37%; BAZ2B block: -10%; JMJD2A Tudor: -2%; G9a inh: 3%[59 µM]

What do the screens show for `Cc1ccc2nc(SC(C)C(=O)N3CCCC3)[nH]c2c1` (configuration not stated)?
Six1-Eya2 inh: 6; HP1b chromo inh: 14%; CtBP-E1A blk: 2; BAZ2B block: -7%; JMJD2A Tudor: 0%; G9a inh: 28µM*

What do the screens show for `O=C1[C@@H]2[C@H](Cc3ccc(O)cc3)N[C@]3(C(=O)Nc4ccccc43)[C@@H]2C(=O)N1c1ccc(F)cc1`?
BAZ2B block: 2%; G9a inh: inconclusive

What do the screens show for `CCN(CCO)Cc1cc(=O)oc2c(C)c(C)ccc12`?
Six1-Eya2 inh: -11; HP1b chromo inh: -1%; CtBP-E1A blk: -3; BAZ2B block: 5%; JMJD2A Tudor: -15%; G9a inh: 50µM*

What do the screens show for `COc1ccc(-c2csc(N3CCN(C(=O)c4ccco4)CC3)n2)cc1`?
Six1-Eya2 inh: -26; HP1b chromo inh: inconclusive; CtBP-E1A blk: -13; BAZ2B block: inconclusive; JMJD2A Tudor: inconclusive; G9a inh: 45µM*

Results for COc1cc(/C=N/N2CCCCC2)cc([N+](=O)[O-])c1O ?
Six1-Eya2 inh: -15; HP1b chromo inh: -21%; CtBP-E1A blk: -3; BAZ2B block: 45µM*; JMJD2A Tudor: inconclusive; G9a inh: 50µM*

What do the screens show for `CCOc1ccccc1NC(=O)C1CCN(S(=O)(=O)c2cccc3nonc23)CC1`?
HP1b chromo inh: 21%; BAZ2B block: 5%; JMJD2A Tudor: -14%; G9a inh: -7%[59 µM]

Results for Cc1ccc(C)c(N=Cc2cc3c(cc2[N+](=O)[O-])OCO3)c1 ?
Six1-Eya2 inh: 5; HP1b chromo inh: 45µM*; CtBP-E1A blk: -13; BAZ2B block: 20µM*; JMJD2A Tudor: 50µM*; G9a inh: inconclusive

Results for O=C(NNc1ccc(F)cc1F)C1CCC1 ?
Six1-Eya2 inh: -13; HP1b chromo inh: 23%; CtBP-E1A blk: -23; BAZ2B block: 2%; JMJD2A Tudor: -6%; G9a inh: 18µM*

What do the screens show for `Cc1noc(C)c1CSCC(=O)Nc1nc2c(F)cc(F)cc2s1`?
Six1-Eya2 inh: -9; HP1b chromo inh: -18%; CtBP-E1A blk: -15; BAZ2B block: 50µM*; JMJD2A Tudor: 45µM*; G9a inh: inconclusive

How did CCc1ccc(NC(=O)Cn2c(=O)n(CCC(C)C)c(=O)c3cccnc32)cc1 do in these assays?
HP1b chromo inh: 52%; BAZ2B block: 7%; JMJD2A Tudor: -12%; G9a inh: -8%[59 µM]

Results for CCOc1ccc(C(=O)NCc2nc3cccnc3n2Cc2cccc(OC)c2)cc1 ?
HP1b chromo inh: 27%[57 µM]; BAZ2B block: -2%; JMJD2A Tudor: -12%; G9a inh: 21%[59 µM]

How did Cc1ccc(CSc2nc3cccnc3n2Cc2ccc(C(=O)NCc3ccco3)cc2)cc1 do in these assays?
HP1b chromo inh: 7%; BAZ2B block: -1%; JMJD2A Tudor: -23%; G9a inh: inconclusive

What do the screens show for `CN(C)C(=O)COc1ccc(S(=O)(=O)c2ccc(OCC(=O)N(C)C)cc2)cc1`?
Six1-Eya2 inh: 6; HP1b chromo inh: 38%; CtBP-E1A blk: 1; BAZ2B block: -2%; JMJD2A Tudor: -11%; G9a inh: 50µM*

How did NC(=O)CC[C@@H]1NC(=O)[C@H](CO)NC(=O)c2cc([N+](=O)[O-])cc(I)c2NCCCC[C@@H](C(N)=O)NC(=O)[C@H](Cc2ccc(O)cc2)NC1=O do in these assays?
Six1-Eya2 inh: -10; HP1b chromo inh: 7%; CtBP-E1A blk: -2; BAZ2B block: -36%; JMJD2A Tudor: -32%; G9a inh: inconclusive

How did CC(=O)c1cccc(S(=O)(=O)NC2CCSc3ccccc32)c1 (configuration not stated) do in these assays?
Six1-Eya2 inh: -1; HP1b chromo inh: 12%; CtBP-E1A blk: 0; BAZ2B block: -16%; JMJD2A Tudor: inconclusive; G9a inh: 28µM*

Results for CCCC(=O)NC(c1ccco1)c1cc([N+](=O)[O-])c2cccnc2c1O (configuration not stated) ?
Six1-Eya2 inh: -92*; HP1b chromo inh: 54%; BAZ2B block: 7.9µM*; JMJD2A Tudor: -20%[11.4 µM]; G9a inh: 28µM*

How did CCN(c1ccc(NC(=O)COC(=O)c2ccc3ccccc3n2)cc1)C(C)C do in these assays?
Six1-Eya2 inh: inconclusive; HP1b chromo inh: 22µM*; CtBP-E1A blk: inconclusive; BAZ2B block: 35µM*; JMJD2A Tudor: 25µM*; G9a inh: inconclusive

What do the screens show for `N#Cc1c(-c2ccccc2)cc(-c2ccccc2)nc1SCC(=O)Nc1ccc(Cl)cc1`?
HP1b chromo inh: 43%; BAZ2B block: 12%; JMJD2A Tudor: 7%; G9a inh: inconclusive

What do the screens show for `Clc1ccccc1OCCCCN1CCCCC1`?
Six1-Eya2 inh: 1; HP1b chromo inh: inconclusive; CtBP-E1A blk: -10; BAZ2B block: inconclusive; JMJD2A Tudor: 28µM*

What do the screens show for `Cc1c(C(c2cccc([N+](=O)[O-])c2O)c2c(C)n(C)n(-c3ccccc3)c2=O)c(=O)n(-c2ccccc2)n1C`?
Six1-Eya2 inh: 9; HP1b chromo inh: 36%; CtBP-E1A blk: 9; BAZ2B block: -6%; JMJD2A Tudor: -13%; G9a inh: 13%[12.7 µM]

How did O=C(Nc1sc2c(c1C(=O)NCc1ccco1)CCCC2)c1cc(=O)c2cc(Cl)ccc2o1 do in these assays?
HP1b chromo inh: 14%; BAZ2B block: -4%; JMJD2A Tudor: -8%; G9a inh: 0%[59 µM]

Results for COc1ccc(C(=O)Nc2ccc3c(c2)nc2n3CCSC2)cc1 ?
Six1-Eya2 inh: -10; HP1b chromo inh: -1%; CtBP-E1A blk: -10; BAZ2B block: -26%; JMJD2A Tudor: -7%; G9a inh: 50µM*

How did COc1ccc(CC(=O)N2CCN(C(=O)Cc3ccc(OC)cc3)CC2)cc1 do in these assays?
Six1-Eya2 inh: -1; HP1b chromo inh: -14%; CtBP-E1A blk: -1; BAZ2B block: 9%; JMJD2A Tudor: inconclusive; G9a inh: 27%[59 µM]

Results for C=C(C)CCC(C)N1CCC(n2nccc2NC(=O)CCCc2ccccc2)CC1 (configuration not stated) ?
Six1-Eya2 inh: -8; HP1b chromo inh: 14%; CtBP-E1A blk: -16; BAZ2B block: -15%; JMJD2A Tudor: -13%; G9a inh: 79µM*

Results for CCOC(=O)C1CCCN(S(=O)(=O)c2ccc3c4c2CC(=O)N4CC(C)S3)C1 (configuration not stated) ?
Six1-Eya2 inh: 1; HP1b chromo inh: 37%; CtBP-E1A blk: 1; BAZ2B block: -28%; JMJD2A Tudor: -15%; G9a inh: 45µM*

What do the screens show for `O=C(NCc1cccc(Cl)c1)C1CCCN(c2ncnc3onc(-c4ccc(F)cc4)c23)C1` (configuration not stated)?
HP1b chromo inh: 54%; BAZ2B block: 12%[57.1 µM]; JMJD2A Tudor: -9%; G9a inh: -25%[59 µM]

Screening data from PubChem BioAssay.
